# Results filed as inconclusive are left out. For some of these results: Entries with a potency or affinity are not part of this list. Calls of active or inactive are those of the source. Unless noted, no rule for the calls is given here.
# How the values were obtained:
# [1] = protection against mutant huntingtin cytotoxicity, PC12 cells, LDH release (AID 1610); details: PC12 mutant huntingtin toxicity, final LDH at 4 uM, stronger effect = lower value
# [2] = inhibitors of Cryptococcus chitosan production, flow cytometry, Cibacron Brilliant Red staining (AID 1347148); details: Cryptococcus neoformans chitosan, stronger effect = lower value; at 10 µM unless noted;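 also: compound exposure lasted three days at 37 degrees C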
# [3] = antimalarial activity against Dd2 strain (AID 2302;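 active = growth inhibition above 50% at the single 2 µM test dose, taken to imply half-maximal potency below 2 µM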;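 also: 0% = DMSO untreated growth and 100% = chloroquine plus artemisinin killed control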); details: P. falciparum Dd2 in RBCs, LDH growth readout, 72 h; at 2 µM; stronger effect = higher value
# [4] = HepG2 cytotoxicity, primary screen, cytotoxicity control for P. falciparum antimalarial project, cell-based, ATP luminescence (AID 2303;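 active = inhibition above 50%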;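 also: 0% = DMSO wells and 100% = digitonin-killed cells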); details: HepG2 viability, 24-48 h, at 10 µM, stronger effect = higher value
# [5] = molecular target: L-lactate dehydrogenase (Plasmodium falciparum (isolate CDC / Honduras)) (UniProt Q27743); assay: PfLDH activity inhibition – cell lysate, 3D7 strain, counter-screen for P. falciparum growth inhibition project (AID 2304);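 also: 0% = vehicle and 100% = reference inhibitor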; details: P. falciparum 3D7 crude extract, LDH APAD/NBT absorbance; at 2 µM; stronger effect = higher value
# Sequence of L-lactate dehydrogenase (Plasmodium falciparum (isolate CDC / Honduras)) (Q27743 whole entry, looked up): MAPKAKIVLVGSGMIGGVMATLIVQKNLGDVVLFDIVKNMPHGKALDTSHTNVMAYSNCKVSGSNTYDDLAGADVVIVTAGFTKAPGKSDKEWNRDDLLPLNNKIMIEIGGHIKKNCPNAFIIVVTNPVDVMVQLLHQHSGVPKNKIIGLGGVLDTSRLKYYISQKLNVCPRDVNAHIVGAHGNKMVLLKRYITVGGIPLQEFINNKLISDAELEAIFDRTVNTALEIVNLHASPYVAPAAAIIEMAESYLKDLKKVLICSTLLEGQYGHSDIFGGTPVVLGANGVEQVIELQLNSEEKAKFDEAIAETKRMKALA
# [6] = inhibition of 3D7 malaria parasite growth – strain 3D7 (AID 2306);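 also: 0% = DMSO wells and 100% = chloroquine plus artemisinin control wells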; details: P. falciparum 3D7 erythrocytic growth, LDH absorbance, 72 h; at 2 µM; stronger effect = higher value
# [7] = molecular target: Protein kinase 7 (PK7), Plasmodium falciparum 3D7 (PF3D7_0213400) (UniProt Q7YTF7); assay: inhibition of Plasmodium PK7 catalytic activity – biochemical, TCAMS antimalarial set, Kinase-Glo luminescence (AID 1159587); details: recombinant PfPK7, Kinase-Glo ATP depletion luminescence
# Sequence of Protein kinase 7 (PK7), Plasmodium falciparum 3D7 (PF3D7_0213400) (Q7YTF7 1-343): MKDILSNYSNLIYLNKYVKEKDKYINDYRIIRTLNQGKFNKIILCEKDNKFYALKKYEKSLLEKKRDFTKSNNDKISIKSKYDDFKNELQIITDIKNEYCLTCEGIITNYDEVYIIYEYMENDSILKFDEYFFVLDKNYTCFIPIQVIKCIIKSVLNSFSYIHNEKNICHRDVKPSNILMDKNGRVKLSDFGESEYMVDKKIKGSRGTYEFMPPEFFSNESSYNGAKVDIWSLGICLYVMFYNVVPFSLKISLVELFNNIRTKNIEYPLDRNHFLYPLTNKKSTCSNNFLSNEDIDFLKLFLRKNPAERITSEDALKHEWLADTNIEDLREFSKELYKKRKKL
# [8] = molecular target: Calcium-dependent protein kinase 4 (Plasmodium falciparum (isolate 3D7)) (UniProt Q8IBS5); assay: PfCDPK4 kinase inhibitors, biochemical, TCAMS library (AID 1159588; cut-off not given, nearly all actives have IC50 up to about 0.91 µM); details: recombinant PfCDPK4, Kinase-Glo ATP depletion luminescence
# Sequence of Calcium-dependent protein kinase 4 (Plasmodium falciparum (isolate 3D7)) (Q8IBS5 whole entry, looked up): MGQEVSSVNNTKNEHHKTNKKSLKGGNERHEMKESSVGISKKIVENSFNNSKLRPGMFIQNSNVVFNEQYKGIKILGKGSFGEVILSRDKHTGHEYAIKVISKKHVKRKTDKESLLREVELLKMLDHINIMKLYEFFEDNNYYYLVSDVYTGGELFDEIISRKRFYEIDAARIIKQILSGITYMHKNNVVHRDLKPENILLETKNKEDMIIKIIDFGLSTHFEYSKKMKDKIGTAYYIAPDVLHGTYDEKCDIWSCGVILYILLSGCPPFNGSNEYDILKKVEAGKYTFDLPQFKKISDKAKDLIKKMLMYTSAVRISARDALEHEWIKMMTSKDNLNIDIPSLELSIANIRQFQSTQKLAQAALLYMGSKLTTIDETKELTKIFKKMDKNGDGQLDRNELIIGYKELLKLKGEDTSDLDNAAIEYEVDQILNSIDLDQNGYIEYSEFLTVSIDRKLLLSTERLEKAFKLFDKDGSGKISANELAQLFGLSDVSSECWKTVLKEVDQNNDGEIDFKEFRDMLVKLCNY
# [9] = enhancers of SMN2 over SMN1 splicing, cell-based, SMN2/SMN1 luciferase reporters (AID 1598); details: SMN2 vs SMN1 luciferase splicing reporter cells, at 10 µM; SMN1 luciferase ratio: measured here: SMN1 luciferase reporter average; SMN2 luciferase ratio: measured here: SMN2 luciferase reporter average, stronger effect = higher value; SMN2/SMN1 luciferase ratio: stronger effect = higher value
smiles,measurement,setting,value
O=c1c2ccccc2[se]n1-c1ccccc1,normalised LDH release,[1],0.64
same,fold fluorescence,[2],9.59 [at 182.4 µM] (inactive)
C=C[C@H]1CN2CC[C@H]1C[C@@H]2[C@@H](O)c1ccnc2ccccc12,growth inhibition,[3],2% (inactive)
same,inhibition,[4],-7% (inactive)
same,inhibition,[5],3% (inactive)
same,growth inhibition,[6],101% (active)
same,outcome,[7],inactive
same,outcome,[8],inactive
CC[C@@]1(O)C(=O)OCc2c1cc1n(c2=O)Cc2cc3ccccc3nc2-1,SMN1 luciferase ratio,[9],0.16
same,SMN2/SMN1 luciferase ratio,[9],1.74 (active)
same,SMN2 luciferase ratio,[9],0.26
same,fold fluorescence,[2],6.75 [at 143.5 µM] (inactive)
C=C[C@H]1CN2CC[C@H]1C[C@H]2[C@H](O)c1ccnc2ccccc12,growth inhibition,[3],3% (inactive)
same,inhibition,[4],9% (inactive)
same,inhibition,[5],2% (inactive)
same,growth inhibition,[6],100% (active)
same,outcome,[7],inactive
same,outcome,[8],inactive
CC[C@H]1CN2CC[C@H]1C[C@@H]2[C@@H](O)c1ccnc2ccc(OC)cc12,growth inhibition,[3],95% (active)
same,inhibition,[4],-3% (inactive)
same,inhibition,[5],1% (inactive)
same,growth inhibition,[6],100% (active)
same,outcome,[7],inactive
same,outcome,[8],inactive
COc1ccc(C[C@H]2NC[C@H](O)[C@H]2OC(C)=O)cc1,growth inhibition,[3],98% (active)
same,inhibition,[4],39% (inactive)
same,inhibition,[5],6% (inactive)
same,growth inhibition,[6],100% (active)
same,outcome,[7],inactive
same,outcome,[8],inactive
same,fold fluorescence,[2],11.2 [at 188.5 µM] (inactive)

# — PubChem BioAssay
